Compound activity from PubChem BioAssay.
HDAC3 inhib = HDAC3 deacetylase inhibitors, primary screen, biochemical, fluorescence, cell-free homogeneous | recombinant HDAC3, fluorogenic peptide/trypsin coupled | inhibition, % at 8.3 µM | hit rate 0.15% among 320,000 | AID 2718, 2010; in the data active = inhibition above about 26%, passing the limit was not always enough
PDI inh = inhibitors of human PDI, primary screen, biochemical, turbidity, single point, plate reader | Protein disulfide-isomerase (Homo sapiens), P07237 | hit rate 0.052% among 350,000 | inhibition, % at 10 µM | PDI insulin aggregation turbidity, A650, 90 min;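 active = mean inhibition across replicates of 30% or more, whatever share of single replicates reach that level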
ERAP1 inh = human ERAP1 aminopeptidase inhibitors, primary screen, biochemical, single point, plate reader; Endoplasmic reticulum aminopeptidase 1 (Homo sapiens), Q9NZ08; recombinant ERAP1, Leu-AMC fluorescence, 60 min; hit rate 0.15% among 340,000; inhibition, % at 10.7 µM;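 active = mean replicate inhibition of at least 30%, or all replicates individually reaching that 30% level; inactive = mean below 30% and not every replicate reaching it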;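 also: 0% = neutral control wells and 100% = L-leucinethiol positive control wells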
ERp5 block = inhibitors of ERp5-driven insulin aggregation, primary screen, biochemical, turbidity, absorbance 650 nm, single point | Protein disulfide-isomerase A6 (Homo sapiens), Q15084 | 90 min | inhibition, % at 9.99 µM | hit rate 0.05% among 350,000;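 active = mean replicate inhibition above about 25%, with every replicate also reaching it, limit read from the data, passing the limit was not always enough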
SIRT5 block = SIRT5 desuccinylase inhibitors, primary screen, biochemical, fluorescence imaging, single point, set 5. NAD-dependent protein deacylase sirtuin-5, mitochondrial (Homo sapiens), Q9NXA8. Purified SirT5, succinyl-peptide AMC, trypsin-coupled fluorescence. inhibition, % at 15 µM. hit rate 1.1% among 330,000; in the data active = inhibition above about 15%
* = called active by the depositor; x = not tested or not shown; ! = not confirmed by another sample. Shown is part of a subset that was picked to be rich in hits.

SMILES	HDAC3 inhib	PDI inh	ERAP1 inh	ERp5 block	SIRT5 block
CO[C@H]1CN(C)C(=O)c2ccc(NC(=O)NC(C)C)cc2OC[C@H](C)N(C(=O)C2CCC2)C[C@H]1C	x	x	0.7	9.0	1.4
CC(=O)N1N=C(N)SC12CCCC2	-8.5	1.9	-1.2	0.0	19.5*
CN(C)c1ccc2c(c1)[C@H]1C[C@H](CC(=O)NC3CCCC3)O[C@H](CO)[C@H]1O2	x	x	2.3	-6.7	2.5
Cc1nn(CC(=O)NCCCN2CCC(Cc3ccccc3)CC2)c(=O)c2cc(-c3ccccc3)nn12	4.1	3.3	0.3	-5.0	25.1*
O=C(Nc1ccnn1C1CCN(C(=O)c2cccc(C(F)(F)F)c2)CC1)C1CC1	1.6	-1.9	-0.1	5.7	-0.1
O=C(C[C@@H]1C[C@@H]2c3cc(NC(=O)NC4CCCCC4)ccc3O[C@@H]2[C@H](CO)O1)NCCc1ccccc1	x	x	0.3	1.2	26.4*
CO[C@H]1CN(C)C(=O)c2ccc(NC(C)=O)cc2OC[C@H](C)N(C(=O)C2CCOCC2)C[C@@H]1C	x	x	-0.5	-4.9	4.2
COc1ccc(S(=O)(=O)n2nc(OC(=O)c3ccccc3)cc2N)cc1	53.9*	-19.7	x	x	x
CCC(=O)N1[C@@H]2Cn3c(cccc3=O)[C@H]1[C@@H](C(=O)NC1CCCC1)[C@@H]2CO	x	x	-1.6	12.4	0.0
Cc1ccc(NC(=O)COc2cccc(/C=C3\SC(=S)N(CCC(=O)O)C3=O)c2)cc1Cl	-0.7	-1.0	2.6	-2.1	26.8*
Cc1nn(C)cc1CN(C)C(=O)c1ccc(OC2CCN(Cc3ccccn3)CC2)cc1	3.3	8.9	-1.3	4.0	-0.7
O=C(N[C@H]1CC[C@H](CCNS(=O)(=O)c2ccc(Cl)cc2)O[C@H]1CO)c1cnccn1	x	x	0.4	2.3	32.5*
C[C@@H]1CN([C@@H](C)CO)C(=O)c2cccc(NC(=O)C3CCCCC3)c2O[C@H]1CN(C)Cc1ccc2c(c1)OCO2	x	x	0.1	0.6	6.5
COc1cc(N2C(=O)C=CC2=O)c(OC)cc1Cl	1.5	2.8	35.3*	0.4	x
CCC(=O)N(C)C[C@H]1Oc2cc(-c3cccc(OC)c3)ccc2S(=O)(=O)N([C@H](C)CO)C[C@@H]1C	x	x	-2.7	-3.9	-2.4
CCCN1[C@@H]2c3ccc(-c4ccc(C(=O)N(C)C)cc4)c(=O)n3C[C@@H]2[C@@H](CO)[C@@H]1C(=O)NCCOC	x	x	-1.7	-1.1	-0.5
C[C@@H]1CCCCO[C@@H](CN(C)C(=O)Nc2cccc3ccccc23)[C@H](C)CN([C@@H](C)CO)C(=O)c2cc(NC(=O)Nc3ccc(F)cc3)ccc2O1	x	x	-1.0	-0.6	11.4
C[C@@H]1CN([C@@H](C)CO)C(=O)c2cc(NC(=O)Nc3ccccc3)ccc2O[C@@H](C)CCCCO[C@H]1CN(C)CC1CCCCC1	x	x	-1.3	1.6	1.5
O=C(C[C@@H]1CC[C@H]2[C@@H](COC[C@H](O)CN2Cc2ccccc2)O1)NCCCN1CCOCC1	x	x	-0.5	9.0	-0.8
CNC[C@H]1Oc2ccc(NC(=O)Nc3cccc4ccccc34)cc2CC(=O)N([C@H](C)CO)C[C@H]1C	x	x	-3.1	2.6	3.9
COc1ccc(C(=O)COC(=O)C2CCC(=O)N2)cc1 (stereo not drawn)	-1.2	-7.5	1.5	-0.4	16.7*
C[C@@H]1CN([C@H](C)CO)C(=O)c2cc(C#CC3CC3)cnc2O[C@H]1CN(C)C(=O)c1ccc(F)cc1	x	x	0.7	13.4	5.2
CCCCCCN1C[C@@H](O)[C@H](n2cc(COC(=O)c3ccccc3)nn2)C[C@@H]1c1ccc(C)cc1	x	-3.0	1.8	5.1	23.7*
COc1ccc(CN(C)C[C@H]2OCCCC[C@H](C)Oc3ccc(NS(=O)(=O)c4ccc(C)cc4)cc3C(=O)N([C@H](C)CO)C[C@@H]2C)cc1	x	x	-1.2	4.3	-1.0
COc1ccc([C@H]2N[C@]3(CCCN(Cc4ccc(C)cc4)C3=O)[C@H]3C(=O)N(C)C(=O)[C@@H]23)cc1	x	2.5	13.2	0.1	39.0*
CC(C)C[C@H]1COCc2cn(nn2)CC[C@@H](Cc2ccccc2)C(=O)N1	x	x	1.8	13.7	-0.7
Nc1nc(CSc2ccc(Cl)cc2)nc(N2CCCCC2)n1	5.7	2.8	-2.9	5.5	18.0*
